± gives the uncertainty stated by the source.
Test system: Candidatus Liberibacter solanacearum in potato hairy roots
Assay: relative CLso titer (% of untreated control); higher = less inhibition of bacterial titer
Conditions: 10 µM; 72 h
Procedure: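 Primary screen of ~220 Spectrum collection (MicroSource) compounds at 10 µM (0.1% DMSO) on Candidatus Liberibacter solanacearum-infected potato hairy roots in multi-well plates (Gamborg B-5 medium, vacuum infiltrated, 21 °C, dark, 72 h). CLso titer was measured by qPCR of 16S rDNA normalised to potato RPL2 (2^-ddCq), pairwise-standardised against untreated controls, averaged over two biological replicates and expressed as % of untreated.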

Point of comparison: `CC1(C)O[C@@H]2C[C@H]3[C@@H]4C[C@H](F)C5=CC(=O)C=C[C@]5(C)[C@H]4[C@@H](O)C[C@]3(C)[C@]2(C(=O)CO)O1`, “relative CLso titer” value 99.4 ± 17%. Against it:
- Nc1ccn([C@@H]2O[C@H](CO)[C@@H](O)[C@@H]2O)c(=O)n1 — within error, 83.2 ± 46%
- O=C(O)CN1C(=O)c2cccc3cccc(c23)C1=O — within error, 145 ± 46%
- Cc1ccc(C(=O)Nc2ccc(S(=O)(=O)O)c3cc(S(=O)(=O)O)cc(S(=O)(=O)O)c23)cc1NC(=O)c1cccc(NC(=O)Nc2cccc(C(=O)Nc3cc(C(=O)Nc4ccc(S(=O)(=O)O)c5cc(S(=O)(=O)O)cc(S(=O)(=O)O)c45)ccc3C)c2)c1 — within error, 141 ± 37%
- CC1=C(C(=O)O)N2C(=O)[C@@H](NC(=O)[C@H](N)c3ccccc3)[C@H]2SC1 — within error, 87.1 ± 16%
- OCCN(CCO)c1nc(N2CCCCC2)c2nc(N(CCO)CCO)nc(N3CCCCC3)c2n1 — within error, 107 ± 26%
- Cn1nnnc1SCC1=C(C(=O)O)N2C(=O)[C@@H](NC(=O)[C@H](O)c3ccccc3)[C@H]2SC1 — higher, 133 ± 14%
- Clc1cccc(Cl)c1NC1=NCCN1 — lower, 55.5 ± 4.1%
- CN(C)CCOC(C)(c1ccccc1)c1ccccn1 (stereo not given) — within error, 109 ± 7.3%
- O=C(c1ccc(OCCN2CCCCC2)cc1)c1c(-c2ccc(O)cc2)sc2cc(O)ccc12 — within error, 93 ± 3.9%
- NC(=O)N1c2ccccc2C=Cc2ccccc21 — lower, 58.7 ± 10%
- CN1CCOC(c2ccccc2)c2ccccc2C1 (stereo not given) — within error, 100 ± 38%
- CCCOc1cc(N)ccc1C(=O)OCCN(CC)CC — within error, 102 ± 10%
- CC(=O)OCC[N+](C)(C)C — within error, 96.2 ± 31%
- CO/N=C(\C(=O)N[C@@H]1C(=O)N2C(C(=O)O)=C(COC(C)=O)CS[C@H]12)c1csc(N)n1 — within error, 68.6 ± 14%

Source: the supplement of paper PMC7669877
